Only some compounds are listed: those with a hit (about 1.4% of all), similar ones and a draw of the others.
Rango dissoc inh: qHTS Assay for Inhibitors of RanGTP induced Rango (Ran-regulated importin-beta cargo) - Importin beta complex dissociation; Snurportin-1 (Homo sapiens) + GTP-binding nuclear protein Ran (Homo sapiens) + Importin …; Biochemical FRET Rango-importin beta, RanGTP-induced dissociation; Potency, µM (series often up to 46.1 µM); hit rate 0.071% among 340,000; AID 540253, 2011; also: nearly all actives have a fitted effect of over 45% in size
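Compounds sat 5 min at room temperature with 0.1 uM Rango biosensor plus 0.25 uM importin beta, then FRET pre-read. RanGTP-RCC1 (0.6 uM Ran, 2mM GTP, 0.2 uM RCC1) added for 45 min, and the CFP/YFP post-read measured blocked complex dissociation.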
KCNH2 3.1 block: qHTS for Inhibitors of KCHN2 3.1: Mutant qHTS. Potassium voltage-gated channel subfamily H member 2, brain isoform KCNH2 3.1 (human). U2OS KCNH2 3.1, thallium flux FluxOr; stronger effect = lower value. activity change, % (tested at about 1.8 µM). hit rate 0.95% among 340,000. AID 720553, 2013;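 active = maximum activity change below -70%; inconclusive = maximum activity change from -70% to -50%; inactive = maximum activity change above -50%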;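 also: thallium influx rate constant from kinetic fluorescence after stimulation buffer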
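We transduce U2OS cells with the mutant 3.1 virus, culture them overnight, load FluxOr with Red40 quencher for 45 min, then add stimulation buffer and read kinetically for 2 min to derive a normalized rate constant.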
MmCpn inh: Inhibitors of TCP-1 ring complex (TRiC) of Methanococcus maripaludis (MmCpn): qHTS. Chaperonin Mm-Cpn (Methanococcus maripaludis). hit rate 0.031% among 330,000. purified Mm-Cpn ATPase, ADP Transcreener TR-FRET. Potency, µM (top dose mostly 76.9 µM), most hits filed as inhibitors; active = well fitted inhibition curve with a large enough effect; inconclusive = small, poorly fitted or top-dose-only effect; also: nearly all actives have a fitted effect of over 80% in size
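Quantitative HTS used 25 nM Mm-CPN and 10 uM ATP in magnesium/KCl Tris buffer, pH 7.4, with 1 mM DTT. Hydrolysis ran 30 min at 37°C; ADP was read by HTRF.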
CCT modulator: High-Throughput Screening for Modulators of Cytosolic Chaperonin Activity | purified chaperonin ATPase assay, HTRF ADP detection, 30 min | activity change, % (no concentration beside the values), hits read low | hit rate 0.3% among 360,000 | AID 651819, 2012; in the data active = activity change below about -30%
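First, chaperonin was dispensed at 40 nM or 20 nM final depending on batch activity. Next, compounds were pinned at 76 uM and ATP added at 10 uM. After 30 min at 37 °C, ADP detection reagents ran 30 min at ambient temperature.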
Rango-impB inh: qHTS Assay for Inhibitors of Rango (Ran-regulated importin-beta cargo) - Importin beta complex formation; Importin subunit beta-1 (Homo sapiens), Q14974; Rango CFP/YFP FRET sensor + importin beta, 45 min; Potency, µM (highest dose often 92.2 µM); hit rate 0.031% among 340,000; AID 540263, 2011; also: nearly all actives have a fitted effect of over 15% in size
Target sequence (Q14974 whole entry, looked up): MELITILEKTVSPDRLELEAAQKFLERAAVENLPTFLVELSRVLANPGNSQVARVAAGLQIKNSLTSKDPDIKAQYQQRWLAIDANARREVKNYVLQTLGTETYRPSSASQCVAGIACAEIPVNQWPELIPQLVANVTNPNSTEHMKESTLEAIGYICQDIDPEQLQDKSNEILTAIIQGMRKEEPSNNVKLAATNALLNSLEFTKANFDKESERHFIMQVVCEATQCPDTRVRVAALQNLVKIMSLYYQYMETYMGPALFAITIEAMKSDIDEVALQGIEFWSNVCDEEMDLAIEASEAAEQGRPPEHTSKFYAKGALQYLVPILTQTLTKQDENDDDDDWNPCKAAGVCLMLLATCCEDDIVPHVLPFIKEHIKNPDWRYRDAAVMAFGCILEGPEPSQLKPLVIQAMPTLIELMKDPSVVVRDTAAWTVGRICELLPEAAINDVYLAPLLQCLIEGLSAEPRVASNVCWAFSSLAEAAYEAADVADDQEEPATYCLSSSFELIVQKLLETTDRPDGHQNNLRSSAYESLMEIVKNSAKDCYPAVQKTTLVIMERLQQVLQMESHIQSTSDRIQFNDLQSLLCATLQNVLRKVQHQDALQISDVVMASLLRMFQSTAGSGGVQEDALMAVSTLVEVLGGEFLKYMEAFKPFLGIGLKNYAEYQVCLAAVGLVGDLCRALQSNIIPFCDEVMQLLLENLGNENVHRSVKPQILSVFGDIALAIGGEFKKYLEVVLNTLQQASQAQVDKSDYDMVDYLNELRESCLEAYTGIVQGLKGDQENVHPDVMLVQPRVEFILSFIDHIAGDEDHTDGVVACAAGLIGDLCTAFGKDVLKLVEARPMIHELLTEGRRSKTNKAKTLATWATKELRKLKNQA
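FRET biosensor (snurportin 1 IBB flanked by EYFP and cerulean), 50 nM, with compound 5 min, then 0.125 microM importin beta in PBS, 1 mM DTT, 0.02% Tween-20, 0.1% BSA. CFP/YFP ratio read after 45 min at room temperature; pre-read flags interference.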
hERG WT inh: qHTS for Inhibitors of KCHN2 3.1: Wildtype qHTS. Voltage-gated inwardly rectifying potassium channel KCNH2 (Homo sapiens), Q12809. activity change, % at 1.84 µM. U2OS, BacMam KCNH2, thallium flux FluxOr; stronger effect = lower value. hit rate 0.37% among 340,000;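 active = maximum activity change below -70%; inconclusive = maximum activity change between -70% and -50%; inactive = maximum activity change above -50%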
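U2OS cells were transduced with wild-type KCNH2 virus (2.03 x 10^8 / mL) for 4 h at room temperature, then cultured overnight at 37 C. Thallium flux was read with FluxOr dye. Rate constants were normalized to DMSO controls.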
Large screens that a line does not name were inactive. Unless noted, calls follow the shape of the full dose curve.

CC(=O)Nc1ccc(CN2CCCCCC2)cc1	none
Cc1ccc(C(=O)CSC2=C(C#N)C(c3ccco3)C3=C(CC(C)(C)CC3=O)N2)cc1 (centres undefined)	Rango dissoc inh inconclusive, CCT modulator -47, Rango-impB inh inconclusive
CC1CCC(NC(=O)C2(C)CCC(=O)N2Cc2cccnc2)CC1 (centres undefined)	CCT modulator -36
COCCNC(=O)C1(C)CCCN(Cc2ccc(Cl)c(Cl)c2)C1 (centres undefined)	none (no result: Rango dissoc inh, KCNH2 3.1 block, MmCpn inh, Rango-impB inh, hERG WT inh)
Clc1ccc(CN2C3=NCCCN3c3ccccc32)cc1Cl	KCNH2 3.1 block -104, hERG WT inh -85
O=C(c1ccc(F)cc1)C1CCN(Cc2cn[nH]c2-c2ccc(F)cc2)CC1	KCNH2 3.1 block -80
O=C(CCS(=O)(=O)c1cccc2nsnc12)NCc1ccccc1Cl	none
O=C(Cc1cccs1)NCCn1ccc2ccccc21	Rango-impB inh inconclusive
Cn1c(SCc2cccc([N+](=O)[O-])c2)nc2ccccc2c1=O	CCT modulator -39
O=c1cc(CN2CCN(c3ccccc3F)CC2)c2ccccc2o1	none (no result: Rango dissoc inh, KCNH2 3.1 block, MmCpn inh, Rango-impB inh, hERG WT inh)
Cc1ccc(S(=O)(=O)CCC(=O)N(C)C2CCCCC2)cc1	none
O=S(=O)(NCC1OCCc2ccccc21)c1ccc(S(=O)(=O)N2CCOCC2)cc1 (centres undefined)	CCT modulator -52
Cc1cccc(CSC2=CS(=O)(=O)c3ccccc3N2)c1	none
C=CCn1c(-c2csc(-c3ccc(Cl)cc3)n2)n[nH]c1=S	KCNH2 3.1 block -195, hERG WT inh -187
CC(CNC(=O)CCC(=O)N1CCOc2ccc(Cl)cc21)c1ccccc1 (centres undefined)	CCT modulator -66
CCCCn1c(C)cc2c(c1=O)[C@H]1O[C@](CCCC)(Cc3c1ccc1ccccc31)O2	none (no result: Rango dissoc inh, KCNH2 3.1 block, CCT modulator, Rango-impB inh, hERG WT inh)
COc1ccc(OCC(=O)Nc2ccc(OC)c(S(=O)(=O)N3CCCCC3)c2)cc1	none
NC(=NC(=O)c1ccccc1)N1CCN(C(c2ccccc2)c2ccccc2)CC1	none
CCSc1ccc([C@@H]2[C@@H]3C(=O)N(CC)C(=O)[C@@H]3[C@]3(C(=O)OC)CCCN23)cc1	none (no result: KCNH2 3.1 block, hERG WT inh)
CCOc1ccc(NC(=O)CC2C(=O)N(CC)C(=S)N2CCNC(C)=O)cc1 (centres undefined)	none
COc1ccc(Cl)c2sc(N(CCN(C)C)C(=O)c3ccc4c(c3)OCCO4)nc12	none
CCOc1ccc(CNc2ccc3c(c2)ncn3C)cc1	none
FC(F)(F)c1cccc(NC(=S)NNC(=S)Nc2cccc(C(F)(F)F)c2)c1	none (no result: Rango dissoc inh, KCNH2 3.1 block, CCT modulator, Rango-impB inh, hERG WT inh)
CC(=O)N(CCC1(C(C)C)CCOC(C)(C)C1)C(C)c1cccs1 (centres undefined)	none
COc1cc2c(cc1OC)C1O[C@](CCCCN3C(=O)c4ccccc4C3=O)(C2)OC2=C1C(=O)OC1(CCCCC1)C2	none (no result: Rango dissoc inh, KCNH2 3.1 block, CCT modulator, Rango-impB inh, hERG WT inh)
Cc1ccc(C(=O)N/C(=C\c2cccs2)C(=O)N2CCCCCC2)cc1	none
Cc1ccc2c(c1)N(C(=O)CCC(=O)NCCCN1CCC(Cc3ccccc3)CC1)CCO2	KCNH2 3.1 block -116
O=C(C1CC(=O)N(c2ccccc2)C1)N1CCN(c2ccc(F)cc2)CC1 (centres undefined)	none
S=c1[nH]nc(-c2ccc(Cl)cc2)n1Cc1ccccc1	hERG WT inh -306
CC(=O)c1ccc(OC2(C)CCN(Cc3ccc4c(c3)OCCO4)C2)cc1 (centres undefined)	none (no result: Rango dissoc inh, KCNH2 3.1 block, MmCpn inh, Rango-impB inh, hERG WT inh)
COc1cc(C(=O)NC2CCN(Cc3ccccc3)CC2)cc(Cl)c1OC	KCNH2 3.1 block -90
Cc1ccc(N(CC(O)CN2CCCC2)S(=O)(=O)c2ccc(C)cc2)cc1 (centres undefined)	KCNH2 3.1 block -104
CC(=O)Nc1ccc(N(CC(O)Cn2c3ccccc3c3ccccc32)S(=O)(=O)c2ccc(C)cc2)cc1 (centres undefined)	CCT modulator -46
CN/N=C(\Cc1nc2ccccc2[nH]1)c1ccc([N+](=O)[O-])cc1	KCNH2 3.1 block -75, hERG WT inh inconclusive
Cc1ccc(CN2CCN(Cc3cc(=O)c4ccccc4[nH]3)CC2CCO)o1 (centres undefined)	hERG WT inh -118
O=C(O)Cn1cc(/C=C2/NC(=O)N(c3ccc(Cl)cc3)C2=O)c2ccccc21	Rango dissoc inh 10µM, Rango-impB inh inconclusive
CC(Cc1ccccc1)N1CCCC1=O (centres undefined)	none (no result: KCNH2 3.1 block, MmCpn inh)
CC(C)(O)C(=O)NNC(=S)Nc1cccc(C(F)(F)F)c1	KCNH2 3.1 block -94, Rango-impB inh inconclusive
Cc1ccc(C(=O)NCC(=O)NCC(=O)OCC(=O)c2ccc([N+](=O)[O-])cc2)cc1	none
Cc1cccc(C)c1NC(=S)N(Cc1cccs1)C1CCCC1	KCNH2 3.1 block inconclusive
COc1ccc(C(=O)C2CCCN(Cc3cn[nH]c3-c3ccc(F)cc3)C2)cc1OC (centres undefined)	none
COC(=O)c1c(NC(=O)C2COc3ccccc3O2)sc2c1CCN(Cc1ccccc1)C2 (centres undefined)	KCNH2 3.1 block -92, MmCpn inh inconclusive, Rango-impB inh inconclusive
COc1ccc(C2=NS(=O)(=O)N(C)C(C(=O)Nc3ccc(F)cc3F)=C2)cc1	none
Nc1ccc2c(c1)[nH]c(=O)c1ccccc12	KCNH2 3.1 block -196 (no result: MmCpn inh)
OC(CN1C2=NCCN2c2ccccc21)c1ccccc1 (centres undefined)	none
Cc1ccc(NCc2nnc(SCc3ccc(C#N)cc3)n2Cc2ccco2)c(C)c1	KCNH2 3.1 block inconclusive, hERG WT inh -97
CCOC(=O)N1CCC(N2CCCC(C(=O)c3cccc(OC)c3)C2)CC1 (centres undefined)	none
COC(=O)C(C(C)C)N(Cc1cc(OC)cc(OC)c1)S(=O)(=O)CCl (centres undefined)	none
COc1cccc(Nc2nnc(SCC(=O)Nc3sccc3C(N)=O)s2)c1	KCNH2 3.1 block -97
CCCc1cc(=O)n2[nH]c(C)c(-c3ccccc3OC)c2n1	none (no result: Rango dissoc inh, MmCpn inh, Rango-impB inh)
COc1ccc(C2Nc3ccccc3C(=O)N2Cc2ccco2)cc1COc1ccc([N+](=O)[O-])cc1 (centres undefined)	KCNH2 3.1 block -80
COc1cccc(CC(=O)OC(C)C(=O)Nc2ncc(Cl)cc2Cl)c1 (centres undefined)	none
CSc1nc(-c2ccccc2)c(C#N)c(=O)[nH]1	none
Cc1ccc(NS(=O)(=O)c2cccc(C(=O)NC3CCN(Cc4ccccc4)CC3)c2)c(C)c1	KCNH2 3.1 block -102 (no result: MmCpn inh)

Screening results from PubChem.
